H9c2 protect = cardioprotection against H2O2-induced cell death, primary screen, uHTS, H9c2 cells, ATPLite luminescence. H9c2 cardiomyocytes, H2O2 injury protection, 2 h. protection from H2O2 cell death, % at 20 µM. actives 0.63% (n = 360,000). AID 588492, 2011;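 active = compounds giving at least 50% protection of heart cells from peroxide-induced death in the single-dose screen, raw or plate-pattern-corrected value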
H9c2 TAG inh = inhibitors of triacylglycerol accumulation, primary screen, cell-based, uHTS, fluorescence, H9c2; AID 651582, 2012; actives 0.66% (n = 230,000); inhibition, % at 12.5 µM; H9c2 cells, Nile Red lipid (TAG) fluorescence; cells loaded with 200 µM oleic acid;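 active = pattern-corrected inhibition of lipid staining of at least 50% with the nuclear-stain viability signal not falling by more than 50%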
Jurkat NFkB inh = inhibitors of induced NF-kB luciferase reporter, primary screen, TCR NF-kB activation inhibitor project, cell-based, luminescence, uHTS; Jurkat, PMA/ionomycin-induced NF-kB luciferase reporter; actives 0.53% (n = 330,000); inhibition, % at 4 µM; AID 435003, 2010; in the data active = inhibition above about 50%
Gli-Sufu antag = Gli-Sufu pathway antagonists, primary screen, luciferase luminescence, Sufu-KO-LIGHT cells, uHTS; Sufu-KO-LIGHT fibroblasts, Gli luciferase reporter luminescence; AID 588413, 2011; actives 0.74% (n = 340,000); inhibition, % at 5 µM;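 active = inhibition above about 55%, limit read from the data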
697 NFkB inh = inhibitors of PMA/ionomycin-induced NF-kB reporter, 697 cells, primary screen, B-cell NF-kB inhibitor project, cell-based, luminescence, uHTS; 697 B-cell NF-kB luciferase reporter, 16 h; inhibition, % at 4 µM; actives 0.33% (n = 330,000); in the data active = inhibition above about 35%
NR2F2 inh = NR2F2 transcriptional activity inhibitors, primary screen, cell-based, luciferase reporter, HEK293T, luminescence. COUP transcription factor 2 (Homo sapiens), P24468. HEK293T NGFI-A luciferase reporter. inhibition, % at 8.6 µM. actives 0.7% (n = 370,000). AID 686940, 2013;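 active = inhibition above a per-plate cutoff, mean inhibition of test wells between control levels plus 3 SD, cut at about 38% in these data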;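 note: cells cotransfected with COUP-TFII expression vector driving the NGFI-A reporter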
Target sequence (P24468 whole entry, looked up): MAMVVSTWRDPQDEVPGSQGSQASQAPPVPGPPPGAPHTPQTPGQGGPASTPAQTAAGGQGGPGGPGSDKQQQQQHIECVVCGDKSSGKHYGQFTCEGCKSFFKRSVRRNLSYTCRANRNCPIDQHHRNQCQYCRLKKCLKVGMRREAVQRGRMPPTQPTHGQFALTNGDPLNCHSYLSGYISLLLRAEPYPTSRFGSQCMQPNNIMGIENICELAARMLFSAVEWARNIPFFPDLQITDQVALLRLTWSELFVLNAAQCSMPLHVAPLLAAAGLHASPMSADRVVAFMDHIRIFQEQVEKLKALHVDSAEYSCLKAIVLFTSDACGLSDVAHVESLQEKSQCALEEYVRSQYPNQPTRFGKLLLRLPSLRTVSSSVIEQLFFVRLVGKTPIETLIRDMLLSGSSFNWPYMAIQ
Jurkat NFkB conf = PMA/ionomycin-induced NF-kB reporter inhibitors, Jurkat retest, confirmation, T-cell NF-kB inhibitor project, cell-based, luminescence, single concentration | Jurkat NF-kB luciferase, 16 h | shares compounds with Jurkat NFkB inh | inhibition, % at 4 µM | actives 27% (n = 2,700) | AID 435020, 2010;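 active = inhibition reaching about 45% at 4 µM in either replicate, limit read from the data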
697 NFkB conf = PMA/ionomycin-induced NF-kB reporter inhibitors, 697 retest, confirmation, B-cell NF-kB inhibitor project, cell-based, luminescence, single concentration; shares compounds with 697 NFkB inh; 697 B-cell NF-kB luciferase, 16 h; inhibition, % at 4 µM; actives 35% (n = 2,000); AID 449746, 2010; in the data active = inhibition mostly above about 28%, no sharp cut-off; inactive = mostly below about 22%
Each line names hits and unclear results; the compound was inactive in the other large screens (follow-up assays come after a bar, where shown). Rows were chosen to be rich in hits. Some 2.6% of all compounds tested hit in one or more screens of this group.

Cc1ncoc1C(=O)NC1CCCc2c1cnn2-c1cc(F)cc(F)c1 (stereo not drawn)	none (no result: Jurkat NFkB inh, Gli-Sufu antag, 697 NFkB inh)
Cc1cc(=O)oc(C)c1C(=O)Nc1ccc(F)cc1	none
CCOc1ccc(/C=C2\SC(=S)N(CCC(=O)O)C2=O)cc1	Jurkat NFkB inh 52, 697 NFkB inh 77 | Jurkat NFkB conf 61 | 697 NFkB conf 66
COC(=O)[C@H](C(C)C)N1CCc2nnn(Cc3ccc(C)cc3)c2-c2cc(F)ccc2S1(=O)=O	none (no result: H9c2 protect, H9c2 TAG inh, Jurkat NFkB inh, Gli-Sufu antag, 697 NFkB inh)
COc1c(O[C@@H]2O[C@H](CO)[C@@H](O)[C@H](O)[C@H]2O)cc2c(c1OC)-c1ccc(SC)c(=O)cc1C(NC(C)=O)CC2 (stereo partly drawn)	none
Oc1cccc(-c2nc3ccccc3s2)c1	none | 697 NFkB conf inactive
C(=NN=Cc1c[nH]c2ccccc12)c1c[nH]c2ccccc12	none (no result: Jurkat NFkB inh, Gli-Sufu antag, 697 NFkB inh)
CN1/C(=C\C(=O)c2cccc(S(=O)(=O)N3CCCCC3)c2)C(C)(C)c2ccccc21	none
Oc1ccccc1-c1cc(-c2ccccc2Cl)[nH]n1	none (no result: H9c2 TAG inh) | Jurkat NFkB conf inactive
CCOC(=O)c1sc2nc3c(cc2c1N)COC(C(C)C)C3 (stereo not drawn)	none (no result: H9c2 TAG inh) | Jurkat NFkB conf inactive | 697 NFkB conf inactive
CCSc1cc(C)nc2c(-c3ccccc3)cnn12	none | Jurkat NFkB conf inactive | 697 NFkB conf inactive
CCOc1ccc(-c2nc(-c3ccccc3C)no2)cc1	none (no result: H9c2 protect, H9c2 TAG inh, Gli-Sufu antag, NR2F2 inh) | Jurkat NFkB conf inactive | 697 NFkB conf inactive
O=c1c2ccccc2[nH]n1[C@@H](Cc1ccccc1)Cn1cc(-c2ccc(-c3ccccc3)cc2)nn1	none (no result: H9c2 protect, H9c2 TAG inh, Jurkat NFkB inh, Gli-Sufu antag, 697 NFkB inh)
OC[C@@H]1CN(Cc2ccccc2)C[C@H](n2cnc3c(NCc4ccco4)ncnc32)O1	none (no result: Jurkat NFkB inh, Gli-Sufu antag, 697 NFkB inh)
CSc1ccc(C2Nc3cccc4cccc(c34)N2)cc1	none (no result: H9c2 TAG inh) | 697 NFkB conf inactive
CC1CCCCC1N(C(=O)c1cc(C2CC2)on1)C1CCCCC1 (stereo not drawn)	none (no result: H9c2 protect, H9c2 TAG inh, Jurkat NFkB inh, Gli-Sufu antag, 697 NFkB inh)
O=C(N[C@H](Cc1ccccc1)C(=O)N1CCN(CC(=O)N2CCCC2)CC1)[C@H]1O[C@@H](n2ccc(=O)[nH]c2=O)[C@H](O)[C@@H]1O	none (no result: H9c2 protect, H9c2 TAG inh, Jurkat NFkB inh, Gli-Sufu antag, 697 NFkB inh)
COc1ccc(C(CNc2ncnc3sccc23)N(C)C)cc1OC (stereo not drawn)	none (no result: H9c2 TAG inh)
CCc1ccc(NC(=O)c2noc3c2CCCCC3)cc1	none (no result: H9c2 TAG inh) | Jurkat NFkB conf inactive
CC(C)c1[nH]nc2c1C(c1cccnc1)C(C#N)=C(N)O2 (stereo not drawn)	none (no result: H9c2 TAG inh)
O=C(CCN1C(=O)c2ccccc2C1=O)Nc1ccc(-c2nc3ccccc3s2)cc1	none (no result: H9c2 TAG inh) | Jurkat NFkB conf inactive | 697 NFkB conf inactive
COC(=O)[C@]12C[C@H](CC(=O)N3CCOCC3)C(=O)N(Cc3cccc4ccccc34)C1=C[C@H](COCc1ccccc1)O[C@@H]2C	none (no result: H9c2 protect, H9c2 TAG inh, Jurkat NFkB inh, Gli-Sufu antag, 697 NFkB inh)
Cc1ccc(C(=O)CSc2nnc3ccccn23)c(C)c1	none | Jurkat NFkB conf inactive
O=C(Nc1ccc(-c2nc3cc(Cl)ccc3o2)cc1)C1CCCO1 (stereo not drawn)	none | Jurkat NFkB conf inactive | 697 NFkB conf inactive
O=C(Oc1ccc2ccccc2c1Cl)N1CCCCCC1	none (no result: H9c2 TAG inh) | Jurkat NFkB conf inactive | 697 NFkB conf inactive
C[C@H](NC(=O)c1nc[nH]c1C(=O)N[C@@H](C)C(=O)OCc1ccccc1)C(=O)OCc1ccccc1	Jurkat NFkB inh 51, 697 NFkB inh 56 | Jurkat NFkB conf 86 | 697 NFkB conf 60
Cc1cc(NC(=O)c2cc3cccc([N+](=O)[O-])c3[nH]2)ccc1F	none | Jurkat NFkB conf inactive
CCn1c(/C=C/c2ccccc2)nc2ccccc21	none (no result: H9c2 TAG inh) | Jurkat NFkB conf inactive
Cc1cc(C)c(C(=O)NC2CCCc3c2cnn3-c2cccc(C)c2C)o1 (stereo not drawn)	none | 697 NFkB conf inactive
Cc1sc2ncnc(N3CCC(C(=O)Nc4nc(-c5ccc(F)cc5)cs4)CC3)c2c1C	none | 697 NFkB conf inactive
